Compound activity as filed in PubChem.
Rows were chosen to be rich in hits. Some 7% of all compounds tested hit in one or more screens of this group.
PLK1 PBD inh: PLK1 (human) polo-box domain binding inhibition; Potency, µM, for inactives: max response, negative = inhibition, hits mostly inhibitors; AID 720504; Plk1 PBD binding of FITC phosphopeptide, fluorescence polarization; P53350; 2.8% of 360,000 active; note: potency is the fitted concentration of half-maximal effect; series mostly up to about 57 µM; % is set by controls: 0 for no effect and ±100 for the full control effect; nearly all actives have a fitted effect of over 65% in size
Target sequence (P53350 whole entry, looked up, the tested form may be a part): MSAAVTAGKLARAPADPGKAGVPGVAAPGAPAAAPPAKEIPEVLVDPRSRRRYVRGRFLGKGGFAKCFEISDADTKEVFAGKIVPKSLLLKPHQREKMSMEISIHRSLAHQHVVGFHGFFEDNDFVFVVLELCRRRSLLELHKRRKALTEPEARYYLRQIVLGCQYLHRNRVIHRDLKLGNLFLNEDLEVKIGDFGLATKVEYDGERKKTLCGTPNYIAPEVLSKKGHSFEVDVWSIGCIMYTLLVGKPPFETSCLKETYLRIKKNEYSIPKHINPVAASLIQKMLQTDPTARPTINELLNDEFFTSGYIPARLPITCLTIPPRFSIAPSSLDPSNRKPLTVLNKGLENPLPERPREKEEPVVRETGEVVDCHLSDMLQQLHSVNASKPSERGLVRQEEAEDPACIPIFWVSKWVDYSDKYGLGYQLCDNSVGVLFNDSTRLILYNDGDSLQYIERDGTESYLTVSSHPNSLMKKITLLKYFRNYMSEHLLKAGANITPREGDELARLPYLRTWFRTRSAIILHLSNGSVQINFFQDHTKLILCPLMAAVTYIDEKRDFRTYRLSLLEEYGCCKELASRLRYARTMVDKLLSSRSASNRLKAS
JMJD2A Tudor inh: JMJD2A Tudor domain (human) inhibition; AlphaScreen JMJD2A-Tudor / H3K4me3 peptide binding; 4.4% of 390,000 active; O75164; AID 504339; Potency, µM (titrated, usually from 114 µM), inactives show top-dose activity change, negative = inhibition, usual class: inhibitors; note: potency is the fitted concentration of half-maximal effect; % is set by controls: 0 for no effect and ±100 for the full control effect; nearly all actives have a fitted effect of over 50% in size
KAT2A inh: GCN5L2 (KAT2A) acetyltransferase inhibition. GCN5L2 HAT assay, ThioGlo1 CoA-SH fluorescence. Potency, µM (titrated, usually from 58.9 µM), for inactives: top-dose activity change, negative = inhibition, most hits filed as inhibitors. AID 504327. 0.21% of 390,000 active. Q92830; note: potency is the fitted concentration of half-maximal effect; % is set by controls: 0 for no effect and ±100 for the full control effect
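Titration-based screen in which CoA formation is detected via maleimide probe ThioGlo1 (50uM) turning fluorescent on thiol reaction; substrates H3(1-25) 75uM and acetyl-CoA 70uM, GCN5L2 20nM, 20 min incubation at room temperature.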
PI5P4Ka inh: PI5P4K alpha (human) kinase inhibition; AID 652105; PI5P4Kalpha enzyme, ADP-Glo luminescence, 60 min; active compounds read low; max response, %; 1.2% of 330,000 active; P48426; active = max response of -50% or lower; inconclusive = between -30% and -50%; inactive = -30% or higher; note: value at the top dose of about 77 µM; % is set by controls: 0 for no effect and ±100 for the full control effect
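Single end-point luminescence (ADP-Glo) quantified ADP from PI5P4Kalpha turnover; ATP 5 microM final, 1 h at RT, 0.1% CHAPS and 0.28 mM EGTA in HEPES pH 7.4.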
HP1b binding inh: blocks HP1-beta chromodomain binding to methylated histone tails | P83916 | AlphaScreen HP1-beta / biotin-H3K9me3 peptide binding | Potency, µM (highest dose often 114 µM), without a hit: at the highest dose activity change, negative = inhibition, hits mostly inhibitors | 0.56% of 390,000 active | AID 540317; note: potency is the fitted concentration of half-maximal effect; nearly all actives have a fitted effect of over 70% in size
Target sequence (P83916 whole entry, looked up): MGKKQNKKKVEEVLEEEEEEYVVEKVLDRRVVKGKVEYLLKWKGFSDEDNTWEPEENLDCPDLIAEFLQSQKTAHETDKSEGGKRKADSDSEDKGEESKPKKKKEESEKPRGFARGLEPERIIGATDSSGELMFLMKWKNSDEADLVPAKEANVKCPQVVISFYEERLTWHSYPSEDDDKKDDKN
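HP1-beta protein (50 nM final) preincubated 30 min at room temperature with biotinylated H3(1-18)K9me3 peptide (50 nM) in PBS pH 7.4, 0.01% Tween-20, then compound added for 30 min. AlphaScreen streptavidin donor/nickel chelate acceptor beads (10 ug/mL final), 30 min dark, luminescence read.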
BAZ2B block: inhibitors of human BAZ2B bromodomain | AlphaScreen BAZ2B-H3K14Ac peptide displacement | Potency, µM (top dose mostly 114 µM), inactives show at the top dose activity change, negative = inhibition, usual class: inhibitors | 4.4% of 360,000 active | AID 504333; note: potency is the fitted concentration of half-maximal effect; % is set by controls: 0 for no effect and ±100 for the full control effect; nearly all actives have a fitted effect of over 60% in size
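Inhibition is scored as reduced AlphaScreen emission. The BAZ2B/b-H3(5-23)K14Ac complex (50 nM each) in PBS pH 7.4, 0.01% Tween-20 meets compound (up to 110 uM) for 30 min at RT before bead addition.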
Starred values were filed as active, the others as inactive; [ ] = remark or other dose. Unless noted, calls come from the whole dose curve; as a rule, active = well fitted curve in the direction sought with a large enough effect; inconclusive = small, poorly fitted or top-dose-only effect, or another doubt; inactive = no such curve, though single readings can be large; an effect the other way counts as inactive or inconclusive.

Results for C=CCSc1nnc(-c2nnc(SCC=C)n2-c2ccccc2)n1-c1ccccc1 ?
PLK1 PBD inh: -9%; JMJD2A Tudor inh: -8%; KAT2A inh: 32µM*; PI5P4Ka inh: 3; HP1b binding inh: 50%; BAZ2B block: 1%

How did CC(C)(CO)NCc1ccc(Br)cc1 do in these assays?
PLK1 PBD inh: 19µM*; JMJD2A Tudor inh: 7.9µM*; KAT2A inh: 1%; PI5P4Ka inh: inconclusive; HP1b binding inh: 3%; BAZ2B block: -36%

What do the screens show for `Fc1ccc(C2=CC(c3ccc(Br)o3)n3ncnc3N2)cc1` (configuration not stated)?
PLK1 PBD inh: 11µM*; JMJD2A Tudor inh: 32µM*; KAT2A inh: inconclusive; PI5P4Ka inh: inconclusive; HP1b binding inh: -7%; BAZ2B block: -15%

How did O=C(NC1CCCCC1)n1c(=O)oc2ccc(Cl)cc21 do in these assays?
PLK1 PBD inh: 6µM*; JMJD2A Tudor inh: -17%; KAT2A inh: 0%; HP1b binding inh: 29%; BAZ2B block: -2%

What do the screens show for `CC(=O)N1CCOc2ccc(S(=O)(=O)NCc3ccc(F)cc3)cc21`?
PLK1 PBD inh: inconclusive; JMJD2A Tudor inh: -32%; KAT2A inh: -14%; PI5P4Ka inh: inconclusive; HP1b binding inh: 47%; BAZ2B block: -31%

Results for Cc1ccc(S(=O)(=O)N2CCN(c3ccccc3)CC2)s1 ?
PLK1 PBD inh: -6%; JMJD2A Tudor inh: -8%; KAT2A inh: -5%; PI5P4Ka inh: 2; HP1b binding inh: 54%

How did Cn1c(N)c(C(=O)CSc2nnc(C3CC3)n2Cc2ccccc2)c(=O)n(C)c1=O do in these assays?
PLK1 PBD inh: 3%; JMJD2A Tudor inh: -9%; KAT2A inh: 4%; PI5P4Ka inh: 0; HP1b binding inh: 20%[57 µM]

What do the screens show for `CSc1ccc(CN2CCCN(C)CC2)cc1`?
PLK1 PBD inh: 0%; JMJD2A Tudor inh: 13µM*; KAT2A inh: 0%; PI5P4Ka inh: 0; HP1b binding inh: inconclusive; BAZ2B block: 56µM*

Results for N#Cc1c(SCC(=O)Nc2ccccc2C(F)(F)F)sc2c(O)cc(=O)[nH]c12 ?
PLK1 PBD inh: -17%; JMJD2A Tudor inh: -14%; KAT2A inh: -27%; PI5P4Ka inh: inconclusive; HP1b binding inh: 14%; BAZ2B block: -24%

How did O=C(CN1C(=O)C2(SCC(=O)N2c2cccc(F)c2)c2ccccc21)NCc1ccccc1Cl (configuration not stated) do in these assays?
JMJD2A Tudor inh: -8%; KAT2A inh: -19%; HP1b binding inh: 34%; BAZ2B block: 13%[57.1 µM]

What do the screens show for `COC(=O)c1ccc(C(=O)OC)c(NC(=O)c2cnn3c(C(F)F)cc(-c4ccccc4)nc23)c1`?
JMJD2A Tudor inh: -12%; KAT2A inh: 1%; HP1b binding inh: 8%; BAZ2B block: 3%

What do the screens show for `Cc1ccccc1Nc1c(-c2ccccn2)nc2c(C)cccn12`?
PLK1 PBD inh: -3%; JMJD2A Tudor inh: 40µM*; KAT2A inh: -10%; PI5P4Ka inh: 0; HP1b binding inh: inconclusive; BAZ2B block: 14µM*

What do the screens show for `COc1ccccc1-c1nnc(C2CCN(C(=O)c3ccc(C)cc3)CC2)o1`?
JMJD2A Tudor inh: -2%; KAT2A inh: -1%; HP1b binding inh: 47%; BAZ2B block: -9%

Results for CCOc1ccccc1NC(=O)NC(CC)c1c(-n2cccc2)sc2c1CCN(C)C2 (configuration not stated) ?
JMJD2A Tudor inh: -32%; KAT2A inh: -2%; HP1b binding inh: 6%; BAZ2B block: -23%

How did Cc1ccc(-c2n[nH]c(=S)n2Cc2ccccc2)cc1 do in these assays?
PLK1 PBD inh: -8%; JMJD2A Tudor inh: 40µM*; KAT2A inh: 1%; HP1b binding inh: 11%; BAZ2B block: -27%

What do the screens show for `CN(C)C(=O)CSc1cccc2cccnc12`?
PLK1 PBD inh: 12µM*; JMJD2A Tudor inh: -7%; KAT2A inh: -1%; PI5P4Ka inh: -3; HP1b binding inh: 11%; BAZ2B block: 9%

What do the screens show for `O=C(NC(=O)c1ccc(Cl)cc1)Nc1cc(N2CCCCC2)ncn1`?
PLK1 PBD inh: 27µM*; JMJD2A Tudor inh: 79µM*; PI5P4Ka inh: -8; HP1b binding inh: -19%

Results for CN(C)c1ccc(C(=O)NCC2CCCO2)cc1 (configuration not stated) ?
PLK1 PBD inh: -9%; JMJD2A Tudor inh: -17%; KAT2A inh: 1%; PI5P4Ka inh: 2; HP1b binding inh: 47%; BAZ2B block: -2%

How did CCOc1cccc(CN2CCCC(N3CCN(c4cccc(Cl)c4)CC3)C2)c1O (configuration not stated) do in these assays?
PLK1 PBD inh: -19%; JMJD2A Tudor inh: inconclusive; KAT2A inh: -6%; PI5P4Ka inh: 3; HP1b binding inh: -14%; BAZ2B block: inconclusive

What do the screens show for `Cc1csc(N2CCN(c3cc4c(cc3Cl)nc(-c3ccncc3)n4CCCN3CCCC3)CC2)n1`?
PLK1 PBD inh: -8%; JMJD2A Tudor inh: 56µM*; KAT2A inh: 1%; PI5P4Ka inh: 7; HP1b binding inh: 3%; BAZ2B block: inconclusive

How did CN(C)CCNCCCOc1ccccc1-c1ccccc1 do in these assays?
KAT2A inh: -5%; BAZ2B block: 40µM*

Results for COc1cccc(C(=O)OCCCN(C)C)c1 ?
PLK1 PBD inh: -12%; JMJD2A Tudor inh: -11%; KAT2A inh: 1%; PI5P4Ka inh: 2; HP1b binding inh: 17%; BAZ2B block: 2%

Results for O=C(Nc1sc2c(c1C(=O)O)CCC2)C(=O)N1CCOCC1 ?
PLK1 PBD inh: -23%; JMJD2A Tudor inh: inconclusive; KAT2A inh: -24%; PI5P4Ka inh: inconclusive; HP1b binding inh: -22%; BAZ2B block: 50µM*

What do the screens show for `O=C1CN(C(=O)CNCc2ccc(Cl)cc2)c2ccccc2N1`?
PLK1 PBD inh: -10%; JMJD2A Tudor inh: 10µM*; KAT2A inh: -1%; PI5P4Ka inh: -8; HP1b binding inh: inconclusive; BAZ2B block: 71µM*

What do the screens show for `Cc1[nH]n(C(N)=S)c(=O)c1N=Nc1ccccc1C(F)(F)F`?
PLK1 PBD inh: 24µM*; JMJD2A Tudor inh: inconclusive; KAT2A inh: 6%; PI5P4Ka inh: -6; HP1b binding inh: 10%; BAZ2B block: -36%

How did Cc1ccsc1CN(C)c1ncnc2ccc(-c3ccc4c(c3)OCO4)cc12 do in these assays?
JMJD2A Tudor inh: -32%

Results for CCc1c(C)sc(NC(=O)c2cc(C)on2)c1C#N ?
PLK1 PBD inh: -15%; JMJD2A Tudor inh: -9%; KAT2A inh: -2%; HP1b binding inh: 5%; BAZ2B block: 2%

Results for S=C(NCc1ccc(Cl)cc1)NCc1ccccn1 ?
PLK1 PBD inh: -6%; JMJD2A Tudor inh: -22%; KAT2A inh: -6%; PI5P4Ka inh: 1; HP1b binding inh: 9%; BAZ2B block: -19%

What do the screens show for `COCCN(CCOC)Cc1c(O)ccc2c1O/C(=C\c1ccco1)C2=O`?
PLK1 PBD inh: inconclusive; JMJD2A Tudor inh: -23%; KAT2A inh: -19%; PI5P4Ka inh: -8; HP1b binding inh: -24%; BAZ2B block: 71µM*

Results for Cn1c(O)c(N=NC(=O)CNC(=O)c2ccccc2)c2ccccc21 ?
PLK1 PBD inh: 4%; JMJD2A Tudor inh: -11%; KAT2A inh: 2%; PI5P4Ka inh: 3; HP1b binding inh: 13%; BAZ2B block: -21%
